Screens from PubChem.
PLK1 PBD inh – PLK1 (human) polo-box domain binding inhibition | hit rate 2.8% among 360,000 | Potency, µM, for inactives: max response, negative = inhibition, actives largely listed as inhibitors | Plk1 PBD binding of FITC phosphopeptide, fluorescence polarization | AID 720504; further: potency means the concentration at half of the fitted maximal effect; series mostly up to about 57 µM; on the % scale 0 is the no-effect control and ±100 the full control effect; nearly all actives have a fitted effect of over 65% in size
Target sequence (P53350 whole entry, looked up, the tested form may be a part): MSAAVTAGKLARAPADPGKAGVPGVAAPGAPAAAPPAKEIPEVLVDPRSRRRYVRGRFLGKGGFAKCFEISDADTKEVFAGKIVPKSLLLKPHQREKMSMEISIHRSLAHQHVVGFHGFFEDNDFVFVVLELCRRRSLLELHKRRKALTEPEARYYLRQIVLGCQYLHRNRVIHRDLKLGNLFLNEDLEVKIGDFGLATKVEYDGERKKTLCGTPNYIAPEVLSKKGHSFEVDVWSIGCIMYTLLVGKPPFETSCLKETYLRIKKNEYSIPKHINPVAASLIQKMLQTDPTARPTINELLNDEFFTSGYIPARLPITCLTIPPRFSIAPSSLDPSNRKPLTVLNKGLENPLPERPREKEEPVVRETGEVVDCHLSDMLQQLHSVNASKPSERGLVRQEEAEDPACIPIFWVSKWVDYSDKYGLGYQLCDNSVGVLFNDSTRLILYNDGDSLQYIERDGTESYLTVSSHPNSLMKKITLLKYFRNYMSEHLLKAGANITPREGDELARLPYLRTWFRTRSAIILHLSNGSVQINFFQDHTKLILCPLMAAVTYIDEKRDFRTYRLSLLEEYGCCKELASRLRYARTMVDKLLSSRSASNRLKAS
VDR inhibitor – inhibitors of human vitamin D receptor; hit rate 0.93% among 400,000; VDR-SRC2-3 peptide fluorescence polarization, 2 h; Potency, µM, inactives show max response, negative = inhibition, most hits filed as inhibitors; further: potency means the concentration at half of the fitted maximal effect; on the % scale 0 is the no-effect control and ±100 the full control effect
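Fluorescence polarization assay measuring small-molecule disruption of VDR binding to the coregulator peptide SRC2-3. Compounds were pin-transferred (23 nl) into the reagent mix and incubated 2 h at room temperature before reading.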
PTAP TSG101 blk – blocks PTAP/TSG101 interaction to inhibit HIV-1 budding | Q99816 | Fluorescence polarization, FITC-PTAP peptide / Tsg101 binding | Potency, µM (titrated, usually from 115 µM), for the others: at the top dose activity change, negative = inhibition, most hits filed as inhibitors | 340,000 tested, under 10 active | AID 493005; active means well fitted inhibition curve with a large enough effect in the main read-out, with a control signal flat, not every such curve was filed as active; inconclusive means small, poorly fitted or top-dose-only effect, or effect the other way, or a change in a side signal; inactive means no such curve, though single readings can be large or run the other way; further: potency means the concentration at half of the fitted maximal effect; % of control where 0% means no effect
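Steps: Tsg101 binding domain dispensed (10 uM final), compounds pinned in DMSO, FITC-labeled PTAP-motif peptide added (50 nM final); after 20 min binding at room temperature, polarization measured.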
TSHR antag – human thyrotropin receptor antagonism | P16473 | TSHR-expressing cells, TSH-stimulated cAMP HTRF, 2 h; hits give low values | activity change, negative = inhibition, % at 11.5 µM | hit rate 0.2% among 330,000 | AID 504810;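 active means activity change below a set negative limit, meaning inhibition stronger than a set level, cut at about -70% in these data; inconclusive means activity change between two set negative limits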; further: on the % scale 0 is the no-effect control and ±100 the full control effect
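Read-out is FRET at 665 nm (cryptate excitation 337 nm) from a cryptate-tagged anti-cAMP antibody, competed by cell cAMP against cAMP-d2. Compounds are tested on freshly harvested TSHR cells challenged with 4nM TSH (EC80) for 2 hours at 37 deg C.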
uPA surface inh – cell surface uPA generation inhibition | cell surface uPA generation assay, qHTS | hit rate 0.31% among 330,000 | AID 540303 | Potency, µM (series often up to 38.3 µM), for inactives: at the top dose activity change, negative = inhibition, most hits filed as inhibitors; active means well fitted inhibition curve with a large enough effect; inconclusive means small, poorly fitted or top-dose-only effect; inactive means no such curve, though single readings can be large or run the other way; tested in mouse RAW 264.7 cells; further: potency means the concentration at half of the fitted maximal effect; on the % scale 0 is the no-effect control and ±100 the full control effect; nearly all actives have a fitted effect of over 55% in size
An asterisk follows results filed as active; ? = inconclusive; / = no result shown. Hits are enriched below; roughly 3.1% of the tested compounds scored in any of these assays. Unless noted, the call rests on the fitted dose curve; in most records, active means well fitted curve in the direction sought with a large enough effect; inconclusive means small, poorly fitted or top-dose-only effect, or another doubt; inactive means no such curve, though single readings can be large; an effect the other way counts as inactive or inconclusive.

SMILES	PLK1 PBD inh	VDR inhibitor	PTAP TSG101 blk	TSHR antag	uPA surface inh
CCN(CC)S(=O)(=O)c1ccc2c(c1)N(CC(=O)Nc1ccccc1F)C(=O)C1CCCN21 (stereo not drawn)	/	8.5%	/	/	/
Cc1cc(F)ccc1C(O)c1ncc(-c2ccc(Oc3ccccc3)cc2)[nH]1 (stereo not drawn)	-0.4%	/	/	/	/
COc1ccc2[nH]c(-c3ccc(C)cc3)cc(=O)c2c1	2.2%	5.1%	-0.7%	-7.9	2.82µM*
COCCC(=O)N1CCC(Oc2ccc(C(=O)N(C)C3CCCCC3)cc2)CC1	-7.5%	1.0%	-1.5%	-13.2	14.2%
N#Cc1cc2c(nc1SCC(=O)Nc1nccs1)CCCCC2	-8.2%	14.9%	3.3%	-12.2	/
O=C(CSc1n[nH]c(-c2ccccc2)n1)N1CCN(c2ccc(F)cc2)CC1	/	9.8%	/	/	/
Cc1ccc(C)c(NS(=O)(=O)c2ccc(OCC(=O)NCC3CCCO3)cc2)c1 (stereo not drawn)	-19.5%	4.0%	-1.4%	-11.6	5.7%
COc1ccccc1-c1nnc(SCC(=O)NC2CCCCC2)o1	26.7µM*	?	-1.6%	-0.8	-4.1%
O=C(Nc1cccc(O)c1)c1ccccc1[N+](=O)[O-]	4.8%	1.7%	-0.4%	-4.0	2.9%
Cc1ccc(-c2c(C)sc(NC(=O)C3C4CCC(O4)C3C(=O)O)c2C(=O)OC(C)C)cc1 (stereo not drawn)	?	-13.3%	-2.8%	-16.0	1.9%
COc1cccc(CNC(=O)CNS(=O)(=O)c2ccc(Br)s2)c1	-8.8%	-6.8%	0.3%	37.1	12.4%
COc1ccc(C(=O)CCS(=O)(=O)c2ccc(C)cc2)cc1OC	11.9µM*	?	-6.6%	-28.8	-12.0%
CCOC(=O)C1=NN(C(C)=O)C2(CC(=O)N(c3cccc(C)c3)C2=O)C1 (stereo not drawn)	26.7µM*	-22.7%	-1.4%	0.3	11.3%
COc1ccc2nc(NC(=O)c3cccc(N4C(=O)CCC4=O)c3)sc2c1	0.3%	-14.2%	-6.1%	4.0	4.47µM*
COc1ccc(-c2nc(CSCC(=O)NCCCN3CCCC3=O)c(C)o2)cc1OC	21.2µM*	-25.7%	-5.4%	-8.2	2.2%
CCOC(=O)c1nn(-c2ccccc2C)c(=O)c(C#N)c1C	-5.6%	-0.2%	-0.1%	-4.7	-3.5%
C=C(CN(C)C)C(=O)c1ccc(C)cc1C	2.67µM*	17.8µM*	-0.1%	/	11.4%
Nc1nnnn1/N=C/c1ccccc1C(F)(F)F	3.36µM*	-13.4%	-0.4%	7.9	0.8%
CC1CCc2c(cc(-c3ccccc3)n2-c2ccc(C(=O)NC(C)C)cc2)C1 (stereo not drawn)	/	12.0%	/	/	/
COc1ccc(CNC(=O)c2cc3sccc3n2Cc2ccc(F)cc2)cc1	/	-6.8%	/	/	/
CC(=O)Nc1ccc(SCC(=O)NC(=O)c2ccccc2Br)cc1	29.9µM*	-22.4%	-4.3%	-13.3	-8.6%
CC(C)c1nnc(NC(=O)c2cccc(NC(=O)C(F)(F)F)c2)s1	21.2µM*	1.2%	-1.2%	2.8	-5.3%
C=C1N[C@]2(C(=O)COC(C)=O)[C@@H](C[C@H]3[C@@H]4CCC5=CC(=O)C=C[C@]5(C)[C@H]4[C@@H](O)C[C@@]32C)O1	/	1.1%	/	/	/
COc1ccccc1OCc1nc2ccccc2[nH]1	1.0%	9.8%	-5.0%	1.5	3.5%
CC1(C)Cc2c(sc(NC(=O)c3ccccc3)c2C(=O)O)CO1	13.4µM*	-19.0%	-1.6%	-10.0	-6.3%
SMILES	PLK1 PBD inh	VDR inhibitor	PTAP TSG101 blk	TSHR antag	uPA surface inh
CC(=O)c1c(C)[nH]c(C(=O)OCC(=O)Nc2ccc(C)cc2[N+](=O)[O-])c1C	-22.5%	18.2%	-2.0%	-25.4	?
O=C(Nc1cccc(-c2nc3ncccc3o2)c1)c1ccc2c(c1)OCO2	26.7µM*	?	0.0%	/	1.0%
Cn1cnc([N+](=O)[O-])c1Oc1ccccc1	0.2%	-0.3%	2.8%	14.1	-8.1%
Cc1c(Cl)cccc1NC(=O)CCNC(=O)N1CC(=O)Nc2ccccc21	26.7µM*	-24.8%	-3.0%	31.9	4.6%
O=C(Nc1cccc(F)c1)N1CCCC2(CCN(S(=O)(=O)c3ccccc3)CC2)C1	/	0.0%	/	/	/
CCOc1ccccc1NC(=O)CSc1ncc(S(=O)(=O)c2ccc(C)c(C)c2)c(N)n1	/	-11.8%	/	/	/
Cc1nc2cccnc2n1C1CCN(S(=O)(=O)c2ccc(Cl)cc2)CC1	/	-0.6%	/	/	/
CC(C)(C)NC(=O)C(c1cccs1)N(Cc1ccc(F)cc1)C(=O)c1csnn1 (stereo not drawn)	26.7µM*	-1.4%	-5.2%	7.2	2.6%
Cc1c(Cc2ccccc2)sc(NC(=O)C(C)(C)C)c1C(N)=O	18.9µM*	-8.0%	-1.4%	5.9	5.1%
Clc1ccc(SCCCCN2CCNCC2)cc1	23.8µM*	-11.2%	-3.6%	32.1	?
CCOC(=O)/C=C/C(=O)OCC(=O)N1CCN(C(=O)c2ccco2)CC1	-17.5%	-19.3%	/	4.3	7.94µM*
O=c1c2c(-c3cccs3)csc2[nH]c(=S)n1-c1ccccc1	21.2µM*	12.8%	-3.0%	7.5	1.8%
COc1ccc(-c2ccc(CN3C(C)C(=O)N(Cc4cn(CCC5OCCO5)nn4)CCS3(=O)=O)cc2)cn1 (stereo not drawn)	-1.3%	/	/	/	/
COc1ccc(-c2nc3c(C)cc(Br)cn3c2CC2CCCCC2)cc1OC	4.7%	/	/	/	/
Cc1nc2ccn(Cc3cccnc3)c(=O)c2cc1C(=O)Nc1ccc(OC(F)(F)F)cc1	/	16.9%	/	/	/
CCc1cccc(NC(=O)C(Cc2ccccc2)n2cccc2)c1 (stereo not drawn)	/	7.2%	/	/	/
C/C(=N\NC(=O)c1ccncc1)c1ccc(N(C)C)cc1	26.7µM*	7.3%	-0.3%	5.8	-3.6%
COc1cc(/C=C2\SC(N)=NC2=O)ccc1OCC(=O)Nc1ccc(C)cc1	3.1%	14.7%	5.0%	4.6	-14.9%
Cc1ccc(Nc2nc3ccccc3o2)cc1F	2.99µM*	?	-1.8%	-13.1	0.5%
Cc1cccn2cc(COc3cccc([N+](=O)[O-])c3)nc12	-1.1%	6.3%	2.1%	8.3	0.6%
O=C(Cn1ncc(Cl)c(Cl)c1=O)N1CCOCC1	-1.7%	-10.3%	-1.2%	8.2	-19.1%
CN(C1CCCCC1)S(=O)(=O)c1ccc(S(=O)(=O)N2CCCC2)cc1	-4.2%	8.9%	0.7%	1.8	13.6%
CCC(Sc1ccccn1)C(=O)Nc1cccc([N+](=O)[O-])c1 (stereo not drawn)	21.2µM*	4.8%	0.9%	5.2	-2.1%
COc1cc(N=Nc2ccccc2C(=O)O)ccc1O	-1.4%	-6.6%	4.2%	-9.1	-0.4%
COc1ccc(O)c(C(=O)c2cnn(C(=O)c3cccc(S(=O)(=O)N(C)C)c3)c2)c1	-6.5%	-7.5%	-4.3%	-8.2	20.4%
Cc1nc(CCN2C(=O)c3ccccc3C2=O)n[nH]1	7.52µM*	?	-2.5%	-0.6	0.2%
CCOC(=O)C(Oc1ccc2c(-c3ccccc3)cc(=O)oc2c1C)c1ccccc1 (stereo not drawn)	3.5%	?	-1.1%	31.3	6.6%
Cc1oncc1C(=S)Nc1ccccc1	26.7µM*	-4.4%	-6.2%	5.0	-4.8%
O=C(/C=C/c1ccccc1Cl)c1ccc(O)cc1	-2.7%	?	1.9%	-5.2	-14.5%
